Measured values as given in PubChem BioAssay (NCI).
Compounds without any hit were thinned out: in the full panel of roughly 79,000, 15% have a hit. A number with no mark means an inactive call. The source made the active and inactive calls. No stated cut-off is given here; in the data, active means growth inhibition above about 70%; inactive means the rest.

Columns and labels:
[1] = NCI Yeast Anticancer Drug Screen. Data for the rad50 strain (AID 155);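 further: 0% = growth of vehicle-only cultures of the same strain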; settings: S. cerevisiae rad50 strain growth inhibition, stronger effect = higher value
In short: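 A DNA repair-deficient yeast mutant serves as the test organism; compound-induced growth inhibition is calculated against vehicle-treated cells.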

[2] = NCI Yeast Anticancer Drug Screen. Data for the mec2-1 strain (AID 157); settings: S. cerevisiae mec2-1 strain, stronger effect = higher value
In short: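 Mutant yeast (mec2-1) grown with compound; growth inhibition relative to vehicle control reported.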

[3] = NCI Yeast Anticancer Drug Screen. Data for the sgs1 mgt1 strain (AID 161);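 further: 0% = growth of cultures given vehicle only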; settings: S. cerevisiae sgs1 mgt1 strain, stronger effect = higher value
In short: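 This yeast growth screen uses a strain with defined DNA-repair lesions; compound-treated growth is compared with vehicle-treated growth.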

[4] = NCI Yeast Anticancer Drug Screen. Data for the cln2 rad14 strain (AID 165);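 further: 0% = growth equal to vehicle treated cultures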; settings: S. cerevisiae cln2 rad14 strain, stronger effect = higher value
In short: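 Readout is yeast growth inhibition versus vehicle-treated controls, using a strain with cln2 and rad14 alterations exposed to compound.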

[5] = NCI Yeast Anticancer Drug Screen. Data for the bub3 strain (AID 167); settings: S. cerevisiae bub3 mutant strain, stronger effect = higher value
In short: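 Inhibition values come from growth of compound-treated mutant yeast normalised to vehicle-treated controls.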

[6] = NCI Yeast Anticancer Drug Screen. Data for the mlh1 rad18 strain (AID 175); settings: S. cerevisiae mlh1 rad18 strain growth inhibition, stronger effect = higher value
In short: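 Genetically defined yeast (DNA repair-deficient) exposed to compounds; growth inhibition determined relative to vehicle.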

[7] = at 5.0 µM (retest, dose inferred, filed as 0.5)
[8] = at 50.0 µM (retest, dose inferred, filed as 5.0)

SMILES: CN(C)C(=S)N/N=C/c1ccccn1
- growth inhibition [1, 7]: 94% (active)
- growth inhibition [1, 8]: 98% (active)
- growth inhibition ([1]; at 50.0 µM): 98.7% (active)
- growth inhibition [2, 7]: 95% (active)
- growth inhibition [2, 8]: 98% (active)
- growth inhibition ([2]; at 50.0 µM): 98.9% (active)
- growth inhibition [3, 7]: 95% (active)
- growth inhibition [3, 8]: 99% (active)
- growth inhibition ([3]; at 50.0 µM): 98.4% (active)
- growth inhibition [4, 7]: 95% (active)
- growth inhibition [4, 8]: 99% (active)
- growth inhibition ([4]; at 50.0 µM): 98.3% (active)
- growth inhibition [5, 7]: 95% (active)
- growth inhibition [5, 8]: 97% (active)
- growth inhibition ([5]; at 50.0 µM): 99% (active)
- growth inhibition [6, 7]: 95% (active)
- growth inhibition [6, 8]: 98% (active)
- growth inhibition ([6]; at 50.0 µM): 98.8% (active)

SMILES: Cc1cc(SCC(=O)c2ccccc2)cc(C)[o+]1
- growth inhibition [1, 7]: -4%
- growth inhibition [1, 8]: 82% (active)
- growth inhibition ([1]; at 50.0 µM): 92% (active)
- growth inhibition [2, 7]: -5%
- growth inhibition [2, 8]: 80% (active)
- growth inhibition ([2]; at 50.0 µM): 95.6% (active)
- growth inhibition [3, 7]: -7%
- growth inhibition [3, 8]: 44%
- growth inhibition ([3]; at 50.0 µM): 56.4%
- growth inhibition [4, 7]: -6%
- growth inhibition [4, 8]: 1%
- growth inhibition ([4]; at 50.0 µM): 17.6%
- growth inhibition [5, 7]: 0%
- growth inhibition [5, 8]: 86% (active)
- growth inhibition ([5]; at 50.0 µM): 97.9% (active)
- growth inhibition [6, 7]: 1%
- growth inhibition [6, 8]: 69%
- growth inhibition ([6]; at 50.0 µM): 95.4% (active)

SMILES: O=C(CN1CCCCC1)c1ccc(/C=C/c2ccc(Cl)cc2)cc1
- growth inhibition [1, 7]: 7%
- growth inhibition [1, 8]: 98% (active)
- growth inhibition ([1]; at 50.0 µM): 98.6% (active)
- growth inhibition [2, 7]: 4%
- growth inhibition [2, 8]: 99% (active)
- growth inhibition ([2]; at 50.0 µM): 98.4% (active)
- growth inhibition [3, 7]: 12%
- growth inhibition [3, 8]: 98% (active)
- growth inhibition ([3]; at 50.0 µM): 97.1% (active)
- growth inhibition [4, 7]: -20%
- growth inhibition [4, 8]: 75% (active)
- growth inhibition ([4]; at 50.0 µM): 97.5% (active)
- growth inhibition [5, 7]: -13%
- growth inhibition [5, 8]: 99% (active)
- growth inhibition ([5]; at 50.0 µM): 96.8% (active)
- growth inhibition [6, 7]: 21%
- growth inhibition [6, 8]: 99% (active)
- growth inhibition ([6]; at 50.0 µM): 98.1% (active)

SMILES: CCCCCCCCCCCCCCCC[N+](C)(C)C(C)c1ccc(OC)cc1 (configuration not stated)
- growth inhibition [1, 7]: 98% (active)
- growth inhibition [1, 8]: 98% (active)
- growth inhibition ([1]; at 50.0 µM): 90.6% (active)
- growth inhibition [2, 7]: 98% (active)
- growth inhibition [2, 8]: 98% (active)
- growth inhibition ([2]; at 50.0 µM): 90.2% (active)
- growth inhibition [3, 7]: 98% (active)
- growth inhibition [3, 8]: 99% (active)
- growth inhibition ([3]; at 50.0 µM): 90% (active)
- growth inhibition [4, 7]: 98% (active)
- growth inhibition [4, 8]: 99% (active)
- growth inhibition ([4]; at 50.0 µM): 85.8% (active)
- growth inhibition [5, 7]: 98% (active)
- growth inhibition [5, 8]: 98% (active)
- growth inhibition ([5]; at 50.0 µM): 92.3% (active)
- growth inhibition [6, 7]: 98% (active)
- growth inhibition [6, 8]: 97% (active)
- growth inhibition ([6]; at 50.0 µM): 91.8% (active)

SMILES: CCN1/C(=C\c2cc(C)nc(-c3ccccc3)[n+]2C)C=Cc2ccccc21
- growth inhibition [1, 7]: 29%
- growth inhibition [1, 8]: 97% (active)
- growth inhibition ([1]; at 50.0 µM): 98% (active)
- growth inhibition [2, 7]: 27%
- growth inhibition [2, 8]: 99% (active)
- growth inhibition ([2]; at 50.0 µM): 98.1% (active)
- growth inhibition [3, 7]: 27%
- growth inhibition [3, 8]: 99% (active)
- growth inhibition ([3]; at 50.0 µM): 98.7% (active)
- growth inhibition [4, 7]: 43%
- growth inhibition [4, 8]: 98% (active)
- growth inhibition ([4]; at 50.0 µM): 98.8% (active)
- growth inhibition [5, 7]: 64%
- growth inhibition [5, 8]: 99% (active)
- growth inhibition ([5]; at 50.0 µM): 98.8% (active)
- growth inhibition [6, 7]: 48%
- growth inhibition [6, 8]: 99% (active)
- growth inhibition ([6]; at 50.0 µM): 98.7% (active)

SMILES: Cc1c(-c2ccccc2)ccnc1/C=N/NC(=S)Nc1ccc(N(C)C)cc1
- growth inhibition [1, 7]: 48%
- growth inhibition [1, 8]: 94% (active)
- growth inhibition ([1]; at 50.0 µM): 74.8% (active)
- growth inhibition [2, 7]: 38%
- growth inhibition [2, 8]: 96% (active)
- growth inhibition ([2]; at 50.0 µM): 76.7% (active)
- growth inhibition [3, 7]: 49%
- growth inhibition [3, 8]: 93% (active)
- growth inhibition ([3]; at 50.0 µM): 70% (active)
- growth inhibition [4, 7]: 43%
- growth inhibition [4, 8]: 91% (active)
- growth inhibition ([4]; at 50.0 µM): 60.6%
- growth inhibition [5, 7]: 59%
- growth inhibition [5, 8]: 94% (active)
- growth inhibition ([5]; at 50.0 µM): 81.7% (active)
- growth inhibition [6, 7]: 36%
- growth inhibition [6, 8]: 93% (active)
- growth inhibition ([6]; at 50.0 µM): 79.6% (active)

SMILES: CCC(C)C(C(=O)NOC(=O)c1ccccc1)/C(N)=N/OC(=O)c1ccccc1 (configuration not stated)
- growth inhibition [1, 7]: 89% (active)
- growth inhibition [1, 8]: 99% (active)
- growth inhibition ([1]; at 50.0 µM): 99.5% (active)
- growth inhibition [2, 7]: 83% (active)
- growth inhibition [2, 8]: 100% (active)
- growth inhibition ([2]; at 50.0 µM): 98.3% (active)
- growth inhibition [3, 7]: 96% (active)
- growth inhibition [3, 8]: 99% (active)
- growth inhibition ([3]; at 50.0 µM): 99.6% (active)
- growth inhibition [4, 7]: 87% (active)
- growth inhibition [4, 8]: 99% (active)
- growth inhibition ([4]; at 50.0 µM): 99.5% (active)
- growth inhibition [5, 7]: 91% (active)
- growth inhibition [5, 8]: 99% (active)
- growth inhibition ([5]; at 50.0 µM): 99.4% (active)
- growth inhibition [6, 7]: 97% (active)
- growth inhibition [6, 8]: 99% (active)
- growth inhibition ([6]; at 50.0 µM): 98.9% (active)

SMILES: COc1cccc2c1C(=O)c1c(O)c3c(c(O)c1C2=O)C[C@@](O)(C(=O)CO)C[C@@H]3OC1CC(N)CC(C)O1 (some centres not stated)
- growth inhibition [1, 7]: 81% (active)
- growth inhibition [1, 8]: 98% (active)
- growth inhibition ([1]; at 50.0 µM): 89.3% (active)
- growth inhibition [2, 7]: 24%
- growth inhibition [2, 8]: 98% (active)
- growth inhibition ([2]; at 50.0 µM): 90.4% (active)
- growth inhibition [3, 7]: 61%
- growth inhibition [3, 8]: 99% (active)
- growth inhibition ([3]; at 50.0 µM): 90.1% (active)
- growth inhibition [4, 7]: 63%
- growth inhibition [4, 8]: 98% (active)
- growth inhibition ([4]; at 50.0 µM): 85% (active)
- growth inhibition [5, 7]: 76% (active)
- growth inhibition [5, 8]: 99% (active)
- growth inhibition ([5]; at 50.0 µM): 88.9% (active)
- growth inhibition [6, 7]: 69%
- growth inhibition [6, 8]: 97% (active)
- growth inhibition ([6]; at 50.0 µM): 92% (active)

SMILES: Cn1cc(NC(=O)Nc2cc(C(=O)Nc3cc(C(=O)Nc4cc(S(=O)(=O)O)c5cc(S(=O)(=O)O)cc(S(=O)(=O)O)c5c4)n(C)c3)n(C)c2)cc1C(=O)Nc1cc(C(=O)Nc2cc(S(=O)(=O)O)c3cc(S(=O)(=O)O)cc(S(=O)(=O)O)c3c2)n(C)c1
- growth inhibition [1, 7]: 35%
- growth inhibition [1, 8]: 90% (active)
- growth inhibition ([1]; at 50.0 µM): 86% (active)
- growth inhibition [2, 7]: 20%
- growth inhibition [2, 8]: 80% (active)
- growth inhibition ([2]; at 50.0 µM): 66.8%
- growth inhibition [3, 7]: 21%
- growth inhibition [3, 8]: 77% (active)
- growth inhibition ([3]; at 50.0 µM): 64.2%
- growth inhibition [4, 7]: 32%
- growth inhibition [4, 8]: 48%
- growth inhibition ([4]; at 50.0 µM): 60.5%
- growth inhibition [5, 7]: 30%
- growth inhibition [5, 8]: 92% (active)
- growth inhibition ([5]; at 50.0 µM): 77.5% (active)
- growth inhibition [6, 7]: 26%
- growth inhibition [6, 8]: 83% (active)
- growth inhibition ([6]; at 50.0 µM): 87% (active)
